Only some compounds are listed: those with a hit (about 4% of all), similar ones and a draw of the others.
RecA splice inh: Mtb RecA intein splicing inhibitors, primary screen, biochemical, fluorescence, HTS | cell-free RecA intein splicing | hit rate 0.75% among 290,000 | inhibition, % (test concentration not listed); in the data active = inhibition above about 30%;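 note: 0% = vehicle wells and 100% = reference inhibitor control wells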
Target sequence (P9WHJ3 whole entry, looked up, canonical isoform): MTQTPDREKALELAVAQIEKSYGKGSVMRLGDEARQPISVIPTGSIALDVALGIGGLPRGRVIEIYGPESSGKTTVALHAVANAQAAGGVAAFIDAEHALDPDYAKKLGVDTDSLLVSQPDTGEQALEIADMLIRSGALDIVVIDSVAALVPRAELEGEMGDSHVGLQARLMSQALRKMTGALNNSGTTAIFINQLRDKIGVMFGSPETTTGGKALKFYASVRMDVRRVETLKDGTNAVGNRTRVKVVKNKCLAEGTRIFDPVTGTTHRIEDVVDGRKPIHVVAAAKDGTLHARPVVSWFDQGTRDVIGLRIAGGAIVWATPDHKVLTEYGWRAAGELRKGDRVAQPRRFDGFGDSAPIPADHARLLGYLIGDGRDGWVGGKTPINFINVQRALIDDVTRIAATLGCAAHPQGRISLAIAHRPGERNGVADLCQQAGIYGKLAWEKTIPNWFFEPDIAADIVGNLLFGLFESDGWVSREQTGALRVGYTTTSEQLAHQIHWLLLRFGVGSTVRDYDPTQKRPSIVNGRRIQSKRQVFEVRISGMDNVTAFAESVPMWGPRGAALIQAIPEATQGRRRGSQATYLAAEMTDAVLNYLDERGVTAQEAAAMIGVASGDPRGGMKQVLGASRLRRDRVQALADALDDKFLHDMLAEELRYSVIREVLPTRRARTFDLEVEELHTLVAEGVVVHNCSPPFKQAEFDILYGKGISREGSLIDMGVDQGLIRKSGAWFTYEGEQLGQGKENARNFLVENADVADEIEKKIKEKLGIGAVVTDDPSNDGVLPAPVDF
Rv3671c inh: Rv3671c serine protease inhibitors, primary screen, biochemical, fluorescence polarization, M. tuberculosis H37Rv; P9WHR9; inhibition, % at 5.96 µM; hit rate 0.048% among 320,000; in the data active = inhibition above about 38%;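 note: extracellular domain of Rv3671c used as enzyme; 0% = enzyme with DMSO and 100% = no enzyme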
GDH-TPI inh: GDH-TPI coupling enzyme inhibitors, primary screen, artefact control for M. tuberculosis FBA inhibitor project, biochemical, absorbance, full deck; GDH-TPI coupled enzyme counterscreen, NADH absorbance; inhibition, % at 4.8 µM; hit rate 1.2% among 360,000; AID 588335, 2011; in the data active = inhibition above about 30%;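 note: 0% = DMSO wells and 100% = wells lacking the enzyme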
Mtb betalactam: beta-lactam sensitization of Mtb H37Rv, H37Rv | M. tuberculosis H37Rv growth with meropenem, percent inhibition | inhibition, % at 25 µM | hit rate 0.27% among 330,000 | AID 434955, 2010; call rule not given here;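 note: growth measured after seven days incubation then overnight dye step; 0% = bacteria only wells and 100% = bacteria with antibiotic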
Mtb UGM inh: M. tuberculosis UGM enzyme inhibitors, primary screen, biochemical, fluorescence polarization, single point | UDP-galactopyranose mutase (Mycobacterium tuberculosis (strain ATCC 25618 / H37Rv)), … | purified UGM, fluorescence polarization probe displacement | inhibition, % at 10 µM | hit rate 0.06% among 320,000; in the data active = inhibition above about 10%, passing the limit was not always enough
Mtb FBA inh: Mtb FBA enzyme inhibitors, primary screen, biochemical, fluorescence, strain H37Rv | Fructose-bisphosphate aldolase (Mycobacterium tuberculosis (strain ATCC 25618 / H37Rv)), … | purified M. tuberculosis FBA, fluorescence read-out | inhibition, % at 1 µM | hit rate 2.3% among 360,000; in the data active = inhibition above about 27%;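 note: 0% = vehicle and 100% = reference inhibitor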
Active calls of the source: *; i = inactive; / = not tested or not shown; + = active, no number.

SMILES	RecA splice inh	Rv3671c inh	GDH-TPI inh	Mtb betalactam	Mtb UGM inh	Mtb FBA inh
CC(=O)c1cccc(Nc2cc(C)nc3ccccc23)c1	-6	5	32*	-7	7	-6
Cc1ccc(/C=C/C(=O)OCn2nnc3ccccc3c2=O)o1	-3	-7	34*	100	1	1
O=C(O)c1cccc(Nc2c3ccccc3nc3ccccc23)c1	-72	-2	0	1	0	124*
Cc1ccc(O)c(-c2cc(C(=O)Nc3ccc(S(=O)(=O)Nc4nccc(C)n4)cc3)[nH]n2)c1	-4	-30	12	7	-1	5
CCOc1ccc(NC(=O)Cn2cc(C(=O)c3ccco3)c3ccccc32)cc1	/	-16	14	4	0	-2
O=C(CN1C(=O)S/C(=C\C=C\c2ccccc2)C1=O)Nc1cccc(O)c1	5	-98	32*	28	-3	-3
CC1=NN(c2cccc(Cl)c2)C(=O)C1	94*	-182	7	-5	1	1
CC(C)(C)c1ccc(/C=N/Nc2ccc(C(=O)O)cc2)cc1	9	-1	42*	5	1	-3
CCOC(=O)c1oc2c(CN3CCN(C)CC3)c(O)ccc2c(=O)c1-c1ccccc1OC	-1	3	15	-12	-2	-4
COc1cc2cc(Oc3ccc4ccc(=O)oc4c3)c(=O)oc2cc1OC(C)=O	-68	3	28	-5	2	9
Cc1cc2ncn(/N=C/c3ccc([N+](=O)[O-])s3)c2cc1C	6	7	13	100	-8	-1
CCc1[nH]nc2c1C1(CCOC1C)C(C#N)=C(N)O2 (stereo not drawn)	2	-3	1	0	1	0
O=C1NCCC/C1=N\Nc1ccc(Br)cc1	1	1	37*	93	-3	0
COc1ccccc1/C=C/C=N/n1c(-c2ccncc2)n[nH]c1=S	-2	3	32*	6	0	-3
CC1C(c2ccccc2)C(C#N)(C#N)C2(C#N)C(=O)NC1(N)C2C (stereo not drawn)	-1	0	8	0	0	-3
COC(=O)c1ccccc1NC(=O)c1nc(S(=O)(=O)Cc2ccccc2)ncc1Cl	2	-3	3	1	1	-1
CCS(=O)(=O)N1Cc2ccccc2CC1C(=O)OCC(=O)Nc1ccc(C)cc1 (stereo not drawn)	4	-8	117*	-8	0	1
O=C(O)C1c2ccccc2C(=O)N(Cc2ccc(F)cc2)C1c1ccncc1 (stereo not drawn)	0	-3	2	0	-3	1
CC(=O)c1ccc(N2CCN(C(=O)c3ccc4c(=O)n(-c5ccccc5)c(=O)[nH]c4c3)CC2)cc1	0	-1	35*	1	0	0
COC(=O)Cc1c(C)c2ccc(OCc3nn[nH]n3)c(C)c2oc1=O	0	0	13	-4	1	160*
O=C1C2C3C=CC(C4CC34)C2C(=O)N1/N=C/c1ccc(-c2ccc(F)cc2[N+](=O)[O-])o1 (stereo not drawn)	-1	4	32*	0	-1	-5
c1cc2c(cc1N1CCCCC1)CNCc1cnnn1-2	/	/	/	/	/	-3
CC1CN(Cc2cc(=O)oc3cc(O)ccc23)CC(C)O1 (stereo not drawn)	-89	0	7	-11	0	161*
CC(=O)Nc1ccc(S(=O)(=O)NCCNS(=O)(=O)c2ccc(NC(C)=O)cc2)cc1	1	-4	-7	-3	-5	-2
CN(C)/C=N/c1ncc(C(=O)c2ccc(-c3ccccc3)cc2)s1	-8	3	34*	3	/	-1
SMILES	RecA splice inh	Rv3671c inh	GDH-TPI inh	Mtb betalactam	Mtb UGM inh	Mtb FBA inh
CCC(=O)Nc1cccc(-c2cnc3ccccc3n2)c1	-1	0	31*	12	3	-1
Cc1ccc(/C=C/C(=O)O)cc1S(=O)(=O)NCCCC(=O)O	-1	3	-5	-4	1	-3
Nc1c(Cl)ncnc1N/N=C/c1cccnc1	-4	-6	40*	-2	-4	2
CCNC(=O)c1sc(=S)n(CC)c1N	-6	-8	32*	-16	0	-2
CN(C)c1ccc(C(=O)N/N=C/c2ccccn2)cc1	0	5	35*	84	2	1
O=C(Cn1c2ccccc2c(=O)c2ccccc21)Nc1ccccc1F	-105	-20	0	6	0	150*
C/C(=N\NC(=O)c1nc2ccccn2c1C)c1cc2ccccc2o1	-1	1	33*	5	1	1
O=C(Nc1ccc(S(=O)(=O)Nc2nccs2)cc1)c1nn(-c2ccc(F)cc2)ccc1=O	2	0	27	2	-1	-5
CCCOc1cccc(-c2nc3ccccc3c(=O)o2)c1	43*	9	-5	62	4	-2
c1ccc(Sc2nc(N3CCCCC3)nc(N3CCCCC3)n2)nc1	8	-13	4	0	4	-3
CCN(CC(=O)Nc1ccc(S(=O)(=O)N2CCCC2)cc1)Cc1ccccc1	2	-7	2	-5	1	-1
COc1cccc(-n2c(SCC(=O)NCC3CCCO3)nc3c(c2=O)SCC3)c1 (stereo not drawn)	2	-4	10	1	-1	2
CC(C)(C)S(=O)N1Cc2cc(C(=O)NCC(F)(F)F)nc(-c3cccc(-c4cccc(F)c4)c3)c2[C@@H]1CCO (stereo partly drawn)	/	/	/	/	/	3
CN(c1ccc(C(=O)NCC2CCCO2)cc1)S(=O)(=O)c1ccc(Cl)cc1 (stereo not drawn)	/	/	10	/	/	-2
Cc1nc2scc(C)n2c(=O)c1S(=O)(=O)NCc1ccccc1	-7	5	38*	-7	3	24
O=C(/C=C/c1ccc(Cl)cc1)N(c1ccccn1)C1CCCCC1	3	-3	5	5	-3	-8
CC(=O)Nc1ccc(/C=N/NC(=O)c2cccc(S(=O)(=O)N3CCOCC3)c2)cc1	-3	0	36*	-4	0	1
Cc1cc(=O)[nH]c(N/N=C/c2ccccc2C(F)(F)F)n1	0	-8	4	-3	0	-3
O=C(CCc1cn2ccccc2n1)NC1CCCc2c1cnn2-c1ccccc1F (stereo not drawn)	-7	0	4	3	4	12
CCOCCCNc1nc2nc3ccc(C)cn3c(=O)c2cc1C(=O)NCC1CCCO1 (stereo not drawn)	i	-1	-8	0	-3	+
CC(C)NC(=O)c1c(CSc2ccc(Cl)cc2)noc1C(=O)NCc1ccccc1	7	-2	-3	-11	0	-1
